# Test results taken from paper PMC4336329 (PLoS ONE, 2015).
# Screen size: about 310,000 compounds; about 14,000 (4.5%) showed an effect of 50% or more. The effect is printed as a negative number. Many of the other results were omitted from the sample, so strong results are more common in it than they were.
# Target: human ether-à-go-go-related gene (hERG) potassium channel (human, UniProt Q12809)
# Assay: primary screen, population patch clamp on CHO cells stably expressing hERG; higher = less effect of the substance
# 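Also: peak tail current of the secondary pulse compared with the same well before compound.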
# Chain of human ether-à-go-go-related gene (hERG) potassium channel (Q12809 whole entry, looked up): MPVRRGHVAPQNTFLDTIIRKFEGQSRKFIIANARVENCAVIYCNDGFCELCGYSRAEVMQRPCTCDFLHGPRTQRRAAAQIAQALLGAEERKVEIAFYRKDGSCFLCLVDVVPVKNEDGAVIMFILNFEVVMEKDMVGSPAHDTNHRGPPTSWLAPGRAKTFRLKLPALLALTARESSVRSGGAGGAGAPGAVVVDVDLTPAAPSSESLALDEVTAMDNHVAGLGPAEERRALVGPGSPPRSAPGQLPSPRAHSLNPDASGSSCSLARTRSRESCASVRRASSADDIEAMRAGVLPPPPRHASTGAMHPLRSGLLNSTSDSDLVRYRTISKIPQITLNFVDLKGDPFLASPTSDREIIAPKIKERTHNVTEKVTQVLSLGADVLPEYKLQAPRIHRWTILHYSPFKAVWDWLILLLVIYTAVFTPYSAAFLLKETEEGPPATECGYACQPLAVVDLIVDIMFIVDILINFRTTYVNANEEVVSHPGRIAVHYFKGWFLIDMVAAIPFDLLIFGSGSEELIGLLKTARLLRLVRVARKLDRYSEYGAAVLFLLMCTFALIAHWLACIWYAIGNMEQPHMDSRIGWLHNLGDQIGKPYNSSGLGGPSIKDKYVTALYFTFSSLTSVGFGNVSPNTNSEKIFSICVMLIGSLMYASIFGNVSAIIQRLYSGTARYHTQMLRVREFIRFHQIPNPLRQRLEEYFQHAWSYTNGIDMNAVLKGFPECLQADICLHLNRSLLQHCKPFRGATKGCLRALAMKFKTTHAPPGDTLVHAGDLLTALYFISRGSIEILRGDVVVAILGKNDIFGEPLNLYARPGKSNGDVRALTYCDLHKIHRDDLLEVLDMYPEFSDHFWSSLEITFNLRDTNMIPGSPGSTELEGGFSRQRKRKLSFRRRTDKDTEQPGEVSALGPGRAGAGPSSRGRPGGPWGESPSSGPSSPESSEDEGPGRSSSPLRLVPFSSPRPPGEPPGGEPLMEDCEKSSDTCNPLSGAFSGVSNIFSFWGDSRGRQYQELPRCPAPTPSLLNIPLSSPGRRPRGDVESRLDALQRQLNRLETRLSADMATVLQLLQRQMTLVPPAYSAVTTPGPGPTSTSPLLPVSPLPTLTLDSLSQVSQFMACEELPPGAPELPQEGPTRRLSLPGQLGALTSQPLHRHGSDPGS
row,SMILES,"hERG current change (%, negative = inhibition) at 10uM"
1,CCN(CC)CCNC(=O)c1c(O)c2ccccc2n(Cc2ccccc2)c1=O.Cl,-63%
2,CCCCOc1ccc(C(=O)N2CCN(CC(=O)Nc3ccc(C)cc3)CC2)cc1OC,-47.1%
3,Cc1ccc(C(=O)N(CN2CCCC2=O)c2ccccc2)cc1,-1.3%
4,C/C(Cn1nnc2ccccc21)=N/OC(=O)c1c(F)cccc1F,12.5%
5,Cc1cc(C(=O)CN2CCN(CC(=O)Nc3ccc(F)cc3)CC2)c(C)n1C1CC1,-74.5%
6,Cc1c(NC(=O)Cn2cc([N+](=O)[O-])cn2)c(=O)n(-c2ccccc2)n1C,11.7%
7,CCOC(=O)N1CCN(C(=O)c2ccc(NS(C)(=O)=O)cc2)CC1,-5.65%
8,CCOc1ccc(Cl)cc1S(=O)(=O)NC1CCCC1,-3.26%
9,CCOP(=O)(OCC)/C(C#N)=C/c1ccc(Br)cc1,-13.5%
10,CCC(=O)c1ccc(N2CCN(C(=O)COc3ccc(F)cc3)CC2)c(F)c1,-73.4%
11,Cc1ccccc1-n1ncc2c1CC(C)(C)CC2NC(=O)c1cn[nH]c1C (centres unmarked),-6.22%
12,COc1cc(CNc2nnnn2C)ccc1OCc1c(F)cccc1Cl,0.756%
13,CC12CCC(C(=O)NCCN3CCCCC3)(CC1=O)C2(C)C (centres unmarked),-2.12%
14,O=C(Oc1cccc([N+](=O)[O-])c1)C1CCN(C(=O)c2ccc(F)cc2)CC1,-41%
15,CCS(=O)(=O)Nc1cccc(C(=C2CCCCC2)c2cnc[nH]2)c1,-30.2%
16,COc1ccc(CC2(CO)CCN(C(=O)NCc3ccccc3)CC2)cc1,-2.8%
17,COc1cc(C)ccc1OCCCCOc1ccccc1C(C)=O,3.3%
18,C=CCn1c(SCC(=O)Nc2cccc3ccccc23)nnc1-c1cnccn1,-39.9%
19,Fc1ccccc1-c1nc(NCCCN2CCOCC2)c2ccccc2n1,-45.9%
20,COc1ccccc1CNC(=O)c1ccccc1OCc1ccc(F)cc1,-10%
21,Cc1ccc(NC(=O)COC(=O)CCc2c[nH]c3ccccc23)cc1[N+](=O)[O-],10.4%
22,Clc1ccc(CNCCc2ccc3c(c2)OCO3)cc1.O=C(O)C(=O)O,-56.1%
23,O=C(Cn1nc(-c2nn(CC(=O)c3ccccc3)c3[n+]2CCCCC3)[n+]2c1CCCCC2)c1ccccc1.[Br-],12.8%

row,SMILES,"hERG current change (%, negative = inhibition) at 10uM"
1,Cc1ccc(OC(=O)CCc2c(C)nc3ncnn3c2C)cc1,-8.47%
2,COc1cc(-c2nc3cnccn3c2Nc2ccccc2)ccc1O,-0.787%
3,CC1(C)C2CCC(C2)C1(C)NC(=O)CN1CCCC1.Cl (centres unmarked),-0.213%
4,COc1ccc(Cc2nc3ccc(C(=O)NCCSC)cc3o2)cc1,6.36%
5,Cc1ccc(CN2CC(C(=O)Nc3cccc(S(=O)(=O)N4CCCCC4)c3)CC2=O)cc1 (centres unmarked),6.85%
6,CC1CCCC(C(=O)O)N1C(=O)CCSC(=O)c1ccccc1 (centres unmarked),-0.246%
7,COC(=O)c1c(NC(=O)CSc2nnnn2-c2ccccc2)sc2c1CCC(C(C)(C)C)C2 (centres unmarked),-1.38%
8,CCOC(=O)C1CCN(C(=O)c2cc3c(=O)n4cccc(C)c4nc3s2)CC1,-15.5%
9,CCN(CC)C(=O)C1CCCN(C/C(C)=C/c2ccccc2)C1 (centres unmarked),-30.7%
10,CCC1CSC(Nc2ccc(C(=O)/C=C/c3cccc(C)c3)cc2)=N1 (centres unmarked),14.4%
11,CCOC(=O)N1CCN(c2ncc(C(F)(F)F)cc2Cl)CC1,21.4%
12,O=C(CO/N=C/c1ccccc1OC(F)F)NCc1cccs1,-12.9%
13,Cc1ccc(C)c(S(=O)(=O)N2CCN(C(=O)C3CCN(C(=O)c4ccc(F)cc4)CC3)CC2)c1,-30.6%
14,CS(=O)(=O)Nc1cccc(C(=O)CC2(O)C(=O)Nc3ccccc32)c1 (centres unmarked),8.15%
15,COc1cc2c(cc1OC)C(c1ccc(Br)cc1)NC(=O)C2 (centres unmarked),12.1%
16,COc1ccc(-c2nnc(NC(=O)C(C)C)o2)cc1,-3.15%
17,CCOc1ccc(N2C=Nc3ccc(OCC)cc3C2)cc1,-63.9%
18,N=c1c2c(-c3ccccc3)c(-c3ccccc3)n(Cc3ccco3)c2ncn1CCO,-71%
19,CCO.N#CC1=C(N)Oc2c(oc(CO)cc2=O)C1c1ccccc1[N+](=O)[O-] (centres unmarked),-1.44%
20,O=C(C1=C[C@H](c2ccc(C(F)(F)F)cc2)C[C@H](OCc2ccc(CO)cc2)O1)N1CCN(Cc2ccc3c(c2)OCO3)CC1,-19.5%
21,CCN(CC)CCN1C(=O)c2ccccc2NC1c1ccc(F)cc1 (centres unmarked),-64.3%
22,CC(C)Cn1c(N)c(C(=O)COC(=O)c2ccc(F)cc2)c(=O)n(C)c1=O,17.1%
23,COc1ccc(CC2(CCc3ccncc3)C(=O)NC(=O)NC2=O)cc1,22.5%

row,SMILES,"hERG current change (%, negative = inhibition) at 10uM"
1,Cc1nn(C(C)C(=O)NCCCc2ccccc2)c(=O)c2nn(-c3ccccc3)c(C)c12 (centres unmarked),-20%
2,CN1CCN(c2ccccc2NC(=O)c2ccccc2F)CC1,-70.8%
3,COc1ccccc1C(=O)N1CCN(Cc2c[nH]c3ccccc23)CC1.O=C(O)C(=O)O,-19.7%
4,O=C(CN1CCN(S(=O)(=O)c2cc(Cl)ccc2Cl)CC1)c1ccc(O)c(O)c1,26.3%
5,O=C(N/C(=C\c1ccccc1)C(=O)N1CCOCC1)c1ccco1,17.1%
6,CCOc1ccc(C(=O)OCCN(CC)CC)cc1.Cl,-44.8%
7,COc1ccc(S(=O)(=O)NC(CC(=O)N2CCC3(CC2)OCCO3)C(C)C)cc1 (centres unmarked),10.9%
8,O=C(O)C1CCN(C(=O)OCc2ccccc2)CC1,13.8%
9,COc1cccc(C(=O)Nc2ccc(NC(=O)c3ccco3)cn2)c1,-15.1%
10,Cn1c2ccccc2c2ncn(CCCN3CCOCC3)c(=O)c21,-16.6%
11,C/C(=N\NC(=O)CN1CCN(Cc2ccc(C)cc2)CC1)c1ccncc1,-74.8%
12,Cc1cc(C(=O)NNc2cc(Cl)ccc2Cl)no1,6.55%
13,COC(=O)C1CCN(C(=O)COC(=O)Cc2c[nH]c3ccccc23)CC1,3.1%
14,COc1ccc(N2CCN(C(=O)CCNC(=O)c3ccc(Br)cc3)CC2)cc1,-20.2%
15,O=C(Nc1nc2ccccc2n1CCN1CCOCC1)c1ccc(Cl)cc1,1.72%
16,Cc1cc(C)cc(NC(=O)CSc2ccc(-c3cccs3)nn2)c1,-52.2%
17,COc1ccc(C(CNC(=O)Nc2ccccc2)N2CCN(C)CC2)cc1 (centres unmarked),-12.8%
18,Fc1ccccc1N1CCN(c2nc(-c3cccs3)nc3ccccc23)CC1,8.57%
19,Cc1cccc(CCN2C(Nc3ccccc3)=NC[C@@H]2CC(C)C)c1,-67.5%
20,CC(=O)c1cc(-c2ccccc2)n(CC(=O)N2CCCC2)c1C,13.3%
21,CCc1ccc(CN2CCCC(CNC(=O)c3cccc(OC)c3OC)C2)cc1 (centres unmarked),-54.1%
22,N=c1c(S(=O)(=O)c2ccc(Br)cc2)cc2c(=O)n3ccccc3nc2n1Cc1ccco1,7.31%
23,Cc1ncoc1C(=O)NC1CC(C)(C)Cc2c1cnn2-c1ccc(F)cc1 (centres unmarked),-20.7%

row,SMILES,"hERG current change (%, negative = inhibition) at 10uM"
1,CCOC(=O)Nc1ccc2c(c1)N(C(=O)CN(C)C)c1ccccc1CC2.Cl,-7.94%
2,COc1cc(CCN)ccc1O.Cl,15.1%
3,Cc1cc(C)nc(N2CCC(C(=O)NCc3ccccc3F)CC2)n1,27%
4,CC(=O)[C@@H]1[C@@H](C)N(Cc2ccccc2)C(=O)N[C@H]1c1ccccc1,10.4%
5,COC(=O)C(NC(=O)CCC(=O)N[C@@H](C(=O)OC)c1ccccc1)c1ccccc1 (some centres unmarked),9.88%
6,O=C(CSc1nc2ncccc2[nH]1)NC1CCCC1,7.42%
7,NC(=O)CSc1oc(-c2ccc(F)cc2)nc1S(=O)(=O)c1ccccc1,-8.24%
8,Cc1cc(C)cc(-n2ncc3c2CCCC3NC(=O)c2csnn2)c1 (centres unmarked),-110%
9,Clc1ccc(C2=CSC3=NCCN23)c(Cl)c1.[Br-],-59.4%
10,CCC(=O)N1CCc2cc(S(=O)(=O)CCC(=O)NC3CCCCC3)ccc21,5.33%
11,CN(C(=O)c1ccc(NC(=O)Cc2ccc(NC(=O)C3CCN(C(=O)C4CCCC4)CC3)cc2)cc1)C1CC1,22.8%
12,COC(=O)c1[nH]c2ccc(Br)cc2c1NC(=O)C(C)N1CCN(C2CCCCC2)CC1 (centres unmarked),-78.2%
13,COc1ccc(-c2sc(NC(=O)c3ccc(C)cc3)nc2-c2ccc([N+](=O)[O-])cc2)cc1,9.66%
14,CN(C)S(=O)(=O)Nc1cc(Cl)cc(Cl)c1,-0.782%
15,Cc1ccc(NC(=O)C2CCN(S(=O)(=O)c3ccc4c(c3)CCCC(=O)N4)CC2)c(Br)c1,-5.9%
16,Cc1ccc2c(c1)nnn2C1CCN(CC(=O)N2CCN(c3ccc(F)cc3)CC2)CC1,-70.3%
17,Cc1cc(/C=C2/C(=O)N(C)C(=S)N2C)ccc1N1CCCC1,7.27%
18,Cc1cc(N/N=C/c2ccc([N+](=O)[O-])o2)nc2ccccc12,1.15%
19,Cc1ccc(S(=O)(=O)Nc2cc(-c3nn(C)c(=O)c4ccccc34)ccc2N2CCOCC2)cc1,-57%
20,CC(SC1=Nc2ccccc2C2CC=NN12)C(=O)NC1(C#N)CCCCC1 (centres unmarked),-19.8%
